Laboratory results taken from PubChem BioAssay (NCATS).
Inconclusive results are not listed. Activity calls are given as the source filed them. Calls come from the whole dose curve; as a rule, active = well fitted curve in the direction sought with a large enough effect; inconclusive = small, poorly fitted or top-dose-only effect, or another doubt; inactive = no such curve, though single readings can be large; an effect the other way counts as inactive or inconclusive.

Key:
[1] = qHTS of pediatric cancer cell lines to identify multiple opportunities for drug repurposing: Primary screen for Rh41 cells (AID 1347108); note: nearly all actives have a fitted effect of over 70% in size;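 for activity change, negative = cytotoxic: series mostly up to about 46 µM; luminescence drop marks cytotoxic hits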
In short: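 ATP-based luminescence (CellTiter-Glo) quantifies viability after a 48-hour exposure. Compounds are dosed across 8 or 11 final concentrations; DMSO and 2.3 µM bortezomib serve as controls.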

[2] = qHTS of pediatric cancer cell lines to identify multiple opportunities for drug repurposing: Confirmatory screen for NB1643 cells (AID 1347109); note: nearly all actives have a fitted effect of over 45% in size;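 for activity change, negative = cytotoxic: plate controls were DMSO for no effect and bortezomib for full effect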
In short: (§1)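 Cells (500-1,000/well) rested 5 h, then received compounds for 48 h; metabolically active cells were measured by CellTiter-Glo luminescence. Final concentrations spanned up to 46 µM (MIPE, 11-point) or 0.59 nM-46 µM (NPC, 8-point) in primary screens, 11-point in follow-ups.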

[3] = qHTS of pediatric cancer cell lines to identify multiple opportunities for drug repurposing: Confirmatory screen for A673 cells (AID 1347110);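 note: cells exposed to compound for 48 h before the viability read; nearly all actives have a fitted effect of over 65% in size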
In short: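 Viability was read as ATP luminescence (CellTiter-Glo) after 48 h of compound exposure at 37 C in A673 cells seeded at 500-1,000/well. Titrations reached 46 uM final, with 11 points in the confirmatory screen. Concentration-response curves were fitted directly.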

[4] = qHTS of pediatric cancer cell lines to identify multiple opportunities for drug repurposing: Confirmatory screen for SK-N-MC cells (AID 1347111);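 note: cells exposed to compound for 48 h before the readout; nearly all actives have a fitted effect of over 70% in size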;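 for activity change, negative = cytotoxic: plate controls were DMSO for no effect and bortezomib for full effect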
In short: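 Seed 500-1,000 cells/well; rest 5 h at 37 degrees C. Pin-transfer compounds, 11-point titration. Incubate 48 h. Add CellTiter-Glo, 15 min RT, read luminescence.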

[5] = qHTS of pediatric cancer cell lines to identify multiple opportunities for drug repurposing: Confirmatory screen for BT-12 cells (AID 1347112); note: nearly all actives have a fitted effect of over 55% in size; for activity change, negative = cytotoxic: % is set by controls: 0 for no effect and ±100 for the full control effect
In short: as §1

[6] = qHTS of pediatric cancer cell lines to identify multiple opportunities for drug repurposing: Confirmatory screen for LAN-5 cells (AID 1347113); note: nearly all actives have a fitted effect of over 65% in size
In short: as §1

[7] = qHTS of pediatric cancer cell lines to identify multiple opportunities for drug repurposing: Confirmatory screen for DAOY cells (AID 1347114); note: nearly all actives have a fitted effect of over 65% in size; for activity change, negative = cytotoxic: % is set by controls: 0 for no effect and ±100 for the full control effect
In short: (§2)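 Viability measured as metabolically active cells via CellTiter-Glo luminescence following 48 hours of compound exposure, 11-point dilutions in confirmatory testing. 500-1,000 cells/well plated 5 hours before dosing; controls were DMSO and 2.3 µM bortezomib.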

[8] = qHTS of pediatric cancer cell lines to identify multiple opportunities for drug repurposing: Confirmatory screen for NB-EBc1 cells (AID 1347115);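 note: cells exposed to compound for 48 h before the viability read; nearly all actives have a fitted effect of over 45% in size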; for activity change, negative = cytotoxic: % is set by controls: 0 for no effect and ±100 for the full control effect
In short: as §1

[9] = qHTS of pediatric cancer cell lines to identify multiple opportunities for drug repurposing: Confirmatory screen for SJ-GBM2 cells (AID 1347116); note: nearly all actives have a fitted effect of over 60% in size;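 for activity change, negative = cytotoxic: plate controls were DMSO for no effect and bortezomib for full effect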
In short: as §2
Potency is the fitted concentration of half-maximal effect.

Cc1cc(Nc2cc(CN3CCOCC3)c3nc(C)c(Cc4ccc(Cl)cc4F)n3n2)n[nH]1
active: Potency [1] 14.8 µM

COC(=O)Nc1ccc(-c2nc(N3CCOCC3)c3cnn(C4CCN(Cc5cccnc5)CC4)c3n2)cc1
inactive: Potency [2]
active: Potency [1] 0.132 µM | Potency [3] 1.31 µM | Potency [4] 1.04 µM

CCN(CC)CCCCNc1ncc2cc(-c3cc(OC)cc(OC)c3)c(NC(=O)NC(C)(C)C)nc2n1
active: Potency [1] 11.8 µM

Nc1ccc(S(=O)(=O)Nc2ncccn2)cc1
inactive: Potency [1]

C[C@H]1C[C@@H]2[C@@H]([C@@H](O)C[C@@]3(C)[C@H]2CC[C@]3(O)C(=O)CO)[C@@]2(C)C=CC(=O)C=C12
inactive: Potency [1]

CCc1cc2c(cc1N1CCC(N3CCOCC3)CC1)C(C)(C)c1[nH]c3cc(C#N)ccc3c1C2=O
inactive: Potency [1]

N#CCNC(=O)c1ccc(-c2ccnc(Nc3ccc(N4CCOCC4)cc3)n2)cc1
active: Potency [1] 18.7 µM

NC1(Cc2ccc(Cl)cc2)CCN(c2ncnc3[nH]ccc23)CC1
active: Potency [1] 3.32 µM

COc1ccc(CC2c3cc(OC)c(OC)cc3CC[N+]2(C)CCC(=O)OCCCCCOC(=O)CC[N+]2(C)CCc3cc(OC)c(OC)cc3C2Cc2ccc(OC)c(OC)c2)cc1OC (stereo not given)
inactive: activity change, negative = cytotoxic [1] 23.2% [at 9.22 µM]

Nc1cccc(-c2cc3c(Oc4cccc(O)c4)ncnc3[nH]2)c1
active: Potency [1] 5.9 µM

c1nc2nc(Nc3ccc(N4CCOCC4)cc3)nc(NC3CCCCC3)c2[nH]1
active: Potency [1] 5.9 µM

C1Cc2[nH]nc(-c3nn[nH]n3)c2C1
inactive: Potency [1]

Nc1ncnc2c1c(-c1cccc(OCc3ccccc3)c1)cn2C1CC(CN2CCCC2)C1 (stereo not given)
active: Potency [1] 1.87 µM

O=C(Nc1cc(C(F)(F)F)cc(C(F)(F)F)c1)c1cc(Cl)ccc1O
active: Potency [1] 2.35 µM | Potency [2] 1.65 µM | Potency [3] 3.29 µM | Potency [4] 3.69 µM | Potency [5] 3.69 µM | Potency [6] 2.61 µM

CCC[C@H](NC(=O)C(C#N)=Cc1cccc(Br)n1)c1ccccc1
active: Potency [1] 14.8 µM

Cc1nc(N)ncc1-c1nc(N2CCOCC2)c2sc(C(C)(C)O)cc2n1
active: Potency [1] 1.87 µM | Potency [2] 1.65 µM | Potency [3] 2.33 µM | Potency [4] 0.293 µM | Potency [6] 1.47 µM

NC(=O)Nc1cc(-c2cccc(F)c2)sc1C(=O)N[C@H]1CCCNC1
inactive: Potency [5]
active: Potency [1] 1.87 µM | Potency [2] 0.928 µM | Potency [3] 1.85 µM | Potency [4] 0.414 µM | Potency [6] 0.827 µM | Potency [7] 2.33 µM | Potency [8] 1.65 µM | Potency [9] 1.04 µM

CNC(=O)c1c(F)cccc1Nc1nc(Nc2cc3c(cc2OC)CCN3C(=O)CN(C)C)nc2[nH]ccc12
active: Potency [1] 0.148 µM | Potency [2] 0.465 µM | Potency [3] 11.7 µM | Potency [4] 0.414 µM | Potency [6] 0.208 µM | Potency [8] 5.85 µM | Potency [9] 0.928 µM

COc1cc2nccc(Oc3ccc(NC(=O)C4(C(=O)Nc5ccc(F)cc5)CC4)cc3)c2cc1OC
active: Potency [1] 9.35 µM | Potency [3] 18.5 µM | Potency [9] 1.65 µM
inactive: Potency [2] | Potency [5] | Potency [8]

Cc1cc(N2CCOCC2)cc2[nH]c(-c3c(NC[C@@H](O)c4cccc(Cl)c4)cc[nH]c3=O)nc12
active: Potency [1] 0.296 µM | Potency [2] 0.827 µM | Potency [3] 1.17 µM | Potency [4] 0.737 µM | Potency [6] 1.17 µM | Potency [7] 3.29 µM | Potency [9] 0.369 µM

Nc1cc(C(F)(F)F)c(-c2cc(N3CCOCC3)nc(N3CCOCC3)n2)cn1
active: Potency [1] 1.18 µM | Potency [3] 2.93 µM | Potency [4] 5.22 µM

CC(C)[C@H](C(=O)Nc1ccc(C(=O)NO)cc1)c1ccccc1
active: Potency [1] 1.18 µM | Potency [2] 0.585 µM | Potency [3] 1.04 µM | Potency [4] 0.465 µM | Potency [5] 9.27 µM | Potency [6] 0.827 µM | Potency [9] 1.47 µM

CNC(=O)c1ccc(N2C(=S)N(c3cnc(C#N)c(C(F)(F)F)c3)C(=O)C23CCC3)cc1F
active: Potency [1] 1.48 µM
inactive: Potency [2] | Potency [3] | Potency [4] | Potency [5] | Potency [6] | Potency [7] | Potency [8] | Potency [9]

CNC(=O)c1ccccc1Nc1nc(Nc2ccc(N3CCOCC3)cc2OC)ncc1Cl
active: Potency [1] 0.935 µM | Potency [2] 0.369 µM | Potency [3] 1.04 µM | Potency [4] 0.737 µM | Potency [6] 0.414 µM | Potency [8] 8.27 µM | Potency [9] 9.27 µM

O=c1[nH]nc(Sc2ncc([N+](=O)[O-])s2)n1-c1ccc2c(c1)OCCO2
active: Potency [1] 6.62 µM | Potency [2] 7.37 µM | Potency [3] 9.27 µM | Potency [4] 5.85 µM | Potency [5] 9.27 µM | Potency [6] 7.37 µM | Potency [8] 7.37 µM | Potency [9] 13.1 µM

Cc1c(Cn2c(C)nc3c(C(=O)O)cc(N4CCOCC4)cc32)cccc1C(F)(F)F
inactive: Potency [2] | Potency [3] | Potency [5] | Potency [8] | Potency [9]
active: Potency [1] 7.43 µM

C[C@@H](Oc1cc(-n2cnc3ccc(CN4CCN(C)CC4)cc32)sc1C(N)=O)c1ccccc1C(F)(F)F
active: Potency [2] 42.7 µM | Potency [3] 0.117 µM | Potency [4] 0.0537 µM | Potency [5] 47.9 µM | Potency [6] 10.7 µM | Potency [8] 0.24 µM | Potency [9] 10.4 µM
inactive: Potency [1]
